# This is a sample that favours compounds with a hit; in the whole collection about 7.3% have one here.
# AmpC detergent = qHTS Inhibitors of AmpC Beta-Lactamase (assay with detergent). P00811. AmpC hydrolysis of nitrocefin, absorbance 480 nm, 0.01% Triton. Potency, µM (titrated, usually from 114 µM), inactives show top-dose activity change, negative = inhibition, actives largely listed as inhibitors. actives 0.041% (n = 370,000). AID 485294, 2010;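 also: potency is read from the fitted curve at half-maximal effect; 0% = no-compound wells and -100% = no-enzyme wells; nearly all actives have a fitted effect of over 25% in size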
# Target sequence (P00811 whole entry, looked up): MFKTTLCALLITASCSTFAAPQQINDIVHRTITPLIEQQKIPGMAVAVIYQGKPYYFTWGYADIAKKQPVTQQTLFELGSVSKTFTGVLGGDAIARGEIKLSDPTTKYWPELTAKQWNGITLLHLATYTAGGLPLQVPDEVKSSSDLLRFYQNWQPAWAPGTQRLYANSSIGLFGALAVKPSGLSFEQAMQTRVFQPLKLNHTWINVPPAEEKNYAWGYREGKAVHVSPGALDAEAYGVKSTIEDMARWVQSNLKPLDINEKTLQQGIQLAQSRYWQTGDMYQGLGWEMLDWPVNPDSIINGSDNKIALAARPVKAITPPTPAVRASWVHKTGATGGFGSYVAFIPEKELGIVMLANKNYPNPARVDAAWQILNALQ
#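 20 mM phosphate pH 7.0 + 0.01% (detergent screen) or 0.0001% Triton X-100; 5.3 nM AmpC reagent; cpd preinc 15 min RT; nitrocefin (800 uM stock) to start; A480 q20 s × 4 min; Activity was normalised to no-enzyme and no-compound control wells.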
# AmpC no deterg = qHTS Inhibitors of AmpC Beta-Lactamase (assay without detergent); Potency, µM (titrated, usually from 57.1 µM), inactives show at the highest dose activity change, negative = inhibition, actives largely listed as inhibitors; actives 0.52% (n = 330,000); AmpC nitrocefin hydrolysis, absorbance 480 nm, 0.0001% Triton;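 also: potency is read from the fitted curve at half-maximal effect; plate controls were no compound for no effect and no enzyme for full effect; nearly all actives have a fitted effect of over 20% in size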
#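 AmpC (5.3 nM in the dispensed reagent) in 20 mM phosphate pH 7.0 with 0.01% (detergent screen) or 0.0001% Triton X-100 was preincubated with compounds for 15 min at room temperature. Nitrocefin was then added from an 800 uM solution, and hydrolysis was followed at 480 nm.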
# HCMV inh = qHTS Assay for inhibitors of the human cytomegalovirus (HCMV) | actives 4.5% (n = 410,000) | HFF cells, HCMV-luciferase reporter, 72 h; hits give low values | activity change, negative = inhibition, % at 57.5 µM; in the data active = activity change below about -60%; inconclusive = no clear call, values can overlap the other calls; inactive = above about -39%
#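 Two compound doses tested in HFFs infected with HCMV-luciferase, MOI 1 PFU/cell, 72 h at 37C. Lysate luminescence read with OneGlo; data normalized against buffer-only and 10uM Salinomycin inhibitor controls.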
# HCV inhibitor = qHTS Assay for Inhibitors of Hepatitis C Virus (HCV). Huh7.5.1 HCVcc-Cre infection, luciferase reporter, 44 h. Potency, µM (series often up to 41.8 µM), for inactives: at the top dose activity change, negative = inhibition, most hits filed as inhibitors. actives 3.4% (n = 340,000). AID 651820, 2012; also: potency is read from the fitted curve at half-maximal effect
#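 Compounds are dispensed onto cells plated 4 h earlier at 1,000 per well, with HCVcc-Cre virus (about 0.5 moi) added next. Following 44 h of culture, luminescent signal is measured for 15 sec after 15 min with substrate at room temperature.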
# FMDV antiviral = High Throughput Screening for Foot and Mouth Disease Virus Antivirals. FMDV antiviral cell-based qHTS. Potency, µM (titrated, usually from 57.9 µM), for the others: at the top dose activity change, negative = inhibition, most hits filed as inhibitors. actives 1.2% (n = 410,000). AID 1159524, 2015; calls by dose curve; tested in HEK293T cells; also: read-out not given here; potency is read from the fitted curve at half-maximal effect; nearly all actives have a fitted effect of over 45% in size
# Numbers without * were called inactive; ? = inconclusive; . = no result shown; [ ] = remark or other dose. Unless noted, calls follow the shape of the dose curve; as a rule, active = well fitted curve in the direction sought with a large enough effect; inconclusive = small, poorly fitted or top-dose-only effect, or another doubt; inactive = no such curve, though single readings can be large; an effect the other way counts as inactive or inconclusive. Unless noted, % is scaled to controls: 0 for no effect and ±100 for the full control effect.
SMILES,AmpC detergent,AmpC no deterg,HCMV inh,HCV inhibitor,FMDV antiviral
COc1cc2c(cc1NC(=O)/C=C/c1cc(OC)c(OC)c(OC)c1)oc1ccccc12,-5%,26%,5,8.9µM*,?
Cc1ccc(CN2CCCCC2C(=O)Nc2ccc(Oc3cccnc3)cc2)o1 (stereo not drawn),?,9%,-33,?,5%
Cc1ccc(-c2nnc(Nc3cccc(O)c3)c3ccccc23)cc1S(=O)(=O)N1CCCCC1,-10%,.,-74*,.,-22%
Cc1ccc(C(=O)N/N=C/c2ccc(-c3cccc(C(F)(F)F)c3)o2)cn1,2%,115%,?,?,32µM*
COC(=O)c1nnn(CC(=O)Nc2c(C)cccc2C)c1N,?,.,-6,.,7%
COc1ccc(C)cc1NC(=O)N1CCC(CN2CCC(C)CC2)CC1,20%,.,-3,.,-12%
CN1CCN(c2nc(-c3ccccn3)nc3ccccc23)CC1,1%,13%,-16,-13%,-11%
Cc1cc(C)cc(NC(=O)CCN2C(=O)c3ccccc3Sc3ncccc32)c1,-1%,.,-61*,.,-5%
Cc1cccc(C)c1NC(=O)COc1ccccc1C(=O)Nc1ccc(Br)cn1,5%,-40%,-65*,3%,6%
Cc1ccc(-c2nc(NCC3CCCO3)sc2C)cc1 (stereo not drawn),-10%,-24%[11.4 µM],43,-3%,62%
CC1CCn2c(nc3cc(C(=O)NCc4ccc(F)cc4)ccc32)C1 (stereo not drawn),18%,.,-38,.,3%
CC(C)(C)c1ccc(C(=O)CC(=O)c2cc(Cl)ccc2O)cc1,1%,-38%,-83*,11µM*,7%
CCN(Cc1cnn(C)c1)C(=O)c1cc(COc2ccc3c(c2)CCCC3)on1,8%,-8%,15,22µM*,-2%
Cc1ccc(N=Cc2ccc(N(C)C)cc2)cc1,?,-12%,37,-7%,-14%
COC(=O)CCC(=O)N1CCCC(N2CCN(c3ccc(OC)cc3)CC2)C1 (stereo not drawn),1%,-16%,18,32%,8%
CCCCCCCCN1C(=O)[C@H](CC(=O)N2CCSCC2)C[C@@]2(C(=O)OC)CC(C)(C)CC=C12,.,.,9,.,-14%
COc1ccc(-c2cnc3c(NC=O)cc(-c4ccccc4OC)cn23)cc1OC,.,.,-80*,.,?
Cc1nc(-c2cccc(NC(=O)c3ccc(-n4nccc4C)cc3)c2)cs1,-5%,-23%,0,10µM*,22µM*
COc1cc(C(=O)NC(=S)Nc2ccc(Cc3ccncc3)cc2)cc(OC)c1OC,-4%,79%,-24,?,-17%
COc1ccc(-c2csc(NC(=O)C3CC(=O)N(Cc4ccccc4)C3)n2)cc1OC (stereo not drawn),2%,165%,12,?,32µM*
COc1cc(NC(=O)CSc2ccc(-c3ccco3)nn2)cc(OC)c1,5%,-34%,-5,?,?
COc1ccc(OCCC(=O)OCC(=O)Nc2cccc(S(=O)(=O)N3CCOCC3)c2)cc1,-10%,-18%[11.4 µM],-6,14%,-2%
C(=N\Nc1nc(-c2ccccn2)nc2ccccc12)/c1ccccc1,6%,-12%,.,?,.
COc1ccc(C(=O)c2ccc3oc(-c4ccc(OC)cc4)c(-c4ccc(O)cc4)c3c2)cc1,.,?,-64*,8.9µM*,-6%
CC(=O)Nc1ccc(-c2csc(NC(=O)C3CCN(S(=O)(=O)c4cccs4)CC3)n2)cc1,?,-12%,-69*,?,?
Cc1ccc(-c2nnc(NC3CCCCC3)c3ccccc23)cc1S(=O)(=O)N1CCN(C)CC1,-10%,87%,-74*,-29%,.
O=C(NC1CCCCC1)c1cc2ccccc2cc1O,0%,20µM*,0,-28%,-5%
Nc1ccc(S(=O)(=O)N2CCc3ccccc32)cc1,?,-25%,47,8%,3%
CNc1cncc(-c2ccc(O)cc2C)n1,.,.,16,.,-4%

# Screening data: PubChem, National Center for Advancing Translational Sciences (NCATS)
